Bioassay records as filed in PubChem.
hgDAF-12 ag = activates the H. glycines DAF-12 receptor ligand-binding domain; HEK293 GAL4-hgDAF12 UAS-luciferase reporter, agonist luminescence; normalized to butyrate control; activation, % at 6.8 µM; 1.8% of 370,000 active; AID 687014;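 active = activation above a cutoff set at the mean of all screened compounds plus 3 SD, cut at about 10% in these data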
DAX1 inh-1 = DAX1 (NR0B1) inhibition, primary screen | HEK293T StAR-luciferase reporter, SF-1/DAX-1 repression relief | inhibition, % at 6.8 µM | 1.1% of 370,000 active | AID 652010;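 active = inhibition above the mean over all tested compounds plus 3 SD, cut at about 3.6% in these data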;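 note: higher inhibition means more luminescence from relief of DAX-1 repression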
hcDAF12 agonist = activates DAF-12 receptor from parasite H. contortus. HEK293 hcDAF-12 lit1-tk-luc reporter, luminescence; 0% DMSO, 100% Δ7-dafachronic acid. activation, % at 6.8 µM. 1.4% of 370,000 active. AID 652067;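 active = activation above the mean of all tested compounds plus 3 SD, cut at about 5.5% in these data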
SMARCA2 act = SMARCA2 function activation, primary screen; MG213 cells, MMTV-luciferase reporter, dexamethasone, overnight; activation, % at 9.1 µM; 1% of 370,000 active; AID 652017; in the data active = activation above about 7.8%
ssDAF12 agonist = S. stercoralis DAF-12 activation, primary screen; 1% of 370,000 active; activation, % at 6.8 µM; AID 652126; HEK293 ssDAF-12/GRIP1 lit1-tk-luc reporter, luminescence; % of 3 µM dafachronic acid response;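 active = activation above the mean over all tested compounds plus 3 SD, cut at about 0.9% in these data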
DAX1 inh-2 = inhibits human nuclear receptor DAX1. P51843. HEK293 Gal4-DAX1 luciferase reporter, luminescence. inhibition, % at 6.75 µM. 0.99% of 340,000 active;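 active = inhibition above the mean over all tested compounds plus 3 SD, cut at about 4.2% in these data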;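 note: inhibition shows as a rise in luminescence from relieved DAX1 repression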
Target sequence (P51843 207-470 limits assumed): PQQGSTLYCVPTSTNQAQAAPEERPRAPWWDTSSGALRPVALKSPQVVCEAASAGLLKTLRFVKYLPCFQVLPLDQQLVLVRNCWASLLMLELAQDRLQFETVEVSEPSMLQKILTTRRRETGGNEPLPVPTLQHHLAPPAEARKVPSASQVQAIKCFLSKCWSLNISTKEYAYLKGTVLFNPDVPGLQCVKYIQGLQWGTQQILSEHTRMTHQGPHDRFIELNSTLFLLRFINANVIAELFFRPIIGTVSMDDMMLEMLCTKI
SMARCA2 conf = SMARCA2 activation, confirmation screen. shares compounds with SMARCA2 act. MG213 cells, MMTV-luciferase with dexamethasone, luminescence, overnight; MG213 cells expressing E1A, Rb sequestered; DMSO wells 0%, reference activator 100%. activation, % at 9.1 µM. 30% of 3,500 active;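 active = activation above its plate's cutoff, the mean activation of tested wells plus 3 SD, cut at about 7.9% in these data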
VP16 Luc act = GAL4-VP16 reporter activation counter-screen; HEK293 GAL4-VP16 pG5luc reporter, luciferase luminescence; scaled: DMSO wells 0%, SAHA wells 100%; AID 686939; activation, % at 9.1 µM; 41% of 3,500 active; shares compounds with SMARCA2 act;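 active = activation above the solvent-only control well mean plus 3 SD, averaged across control plates, cut at about 5.2% in these data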
Each line names hits and unclear results; the compound was inactive in the other large screens (follow-up assays come after a bar, where shown). A selection: hits, their analogues and other compounds. The true share with any hit is near 4.8%.

COc1ccccc1C(=O)Nc1ccc(OCC(=O)N2C(C)CCCC2C)cc1 (centres undefined)	none
COc1ccc2c(CCNC(=O)c3ccco3)c[nH]c2c1	SMARCA2 act 9.6 | SMARCA2 conf inactive | VP16 Luc act inactive
Cc1ccccc1CN(C)C[C@H]1OCc2cnnn2CCCC(=O)N([C@@H](C)CO)C[C@@H]1C	none
COc1ccccc1Cn1c(-c2ccco2)nc2nc3ccccc3nc21	SMARCA2 act 8.6 | SMARCA2 conf inactive | VP16 Luc act inactive
O=C(OCc1cn([C@@H]2C[C@H](c3ccccc3)N(C(=O)c3cccs3)C[C@H]2O)nn1)c1ccccc1	none
CCCN(/C=N/c1sc2c(c1C#N)CCCCC2)CCC	SMARCA2 act 15.4 | SMARCA2 conf inactive | VP16 Luc act inactive
Cc1ccc(CSc2nn3c(=O)c(C)nnc3s2)cc1	SMARCA2 act 8.6 | SMARCA2 conf inactive | VP16 Luc act inactive
COc1ccccc1NC(=O)c1cc(=O)[nH]c2ccccc12	none
O=C1c2ccccc2C(c2nnnn2-c2ccc3c(c2)OCCO3)N1CCOc1ccccc1 (centres undefined)	none (no result: DAX1 inh-2)
COc1ccccc1NS(=O)(=O)c1cc(NC(=O)/C=C/c2cccs2)ccc1N1CCOCC1	SMARCA2 act 17.7 | SMARCA2 conf 9.2 | VP16 Luc act inactive
Cc1nn(-c2ccccc2)c(=S)c2ccccc12	none
O=C(Nc1ccc2c(c1)oc1ccccc12)c1ccc2c(c1)OCO2	SMARCA2 act 8.9 | SMARCA2 conf inactive | VP16 Luc act inactive
O=C(O)/C=C/c1ccc(O)cc1	none
CCOc1ccccc1NC(=O)CCCc1ccc(OC)c(C)c1	none
COc1cc(OC)c2c(c1)O/C(=C\c1ccccc1)C2=O	SMARCA2 act 10.9 (no result: DAX1 inh-2) | SMARCA2 conf inactive | VP16 Luc act 9.4
CN(C)CCCNc1nc2sc3c(c2c(=O)n1CCc1ccccc1)CCCCC3	SMARCA2 act 10 | SMARCA2 conf inactive | VP16 Luc act inactive
CC(C)c1ccc(NC(=O)COC(=O)C2CC3C=CC2C3)cc1 (centres undefined)	SMARCA2 act 8.2 | SMARCA2 conf inactive | VP16 Luc act inactive
CCCCCSc1nnc(-c2cc(Br)ccc2N)c(=O)[nH]1	none
Cc1ccc(S(=O)(=O)N2CCCC(C(=O)NCc3ccco3)C2)cc1 (centres undefined)	SMARCA2 act 10 (no result: DAX1 inh-2) | SMARCA2 conf inactive | VP16 Luc act inactive
COc1ccc(COc2cccc(C=O)c2)cc1	none
COc1ccc(CNC(=O)C(C)Sc2nc3ccccc3c(=O)n2CCCN2CCOCC2)cc1 (centres undefined)	SMARCA2 act 11 | SMARCA2 conf inactive | VP16 Luc act inactive
COC(=O)c1cn[nH]c1NC(=S)Nc1ccc(Cl)c(Cl)c1	none
O=c1[nH]c(-c2ccccc2)c(-c2ccccc2)o1	none
CSc1ccccc1C(=O)Nc1cc(C)cc(C)c1	SMARCA2 act 9.3 | SMARCA2 conf inactive | VP16 Luc act inactive
CCn1ncc(C(=O)Nc2ccc(S(=O)(=O)N3CCCC3)cc2)c1C	none
COc1ccc(C=C2CS(=O)(=O)CC(=Cc3ccc(OC)cc3)C2=O)cc1	SMARCA2 act 13.6 | SMARCA2 conf inactive | VP16 Luc act inactive
CCCSc1nnc(NC(=O)Nc2ccc(C)cc2)s1	SMARCA2 act 8.0 (no result: DAX1 inh-2) | SMARCA2 conf inactive | VP16 Luc act inactive
O=C(NC(=S)NCc1ccccc1)c1cccc(Cl)c1	none
COc1ccc(S(=O)(=O)NCC2CCCN(Cc3cccc(C(C)=O)c3)C2)cc1 (centres undefined)	none
Cc1ccccc1Cn1cc(NS(=O)(=O)c2cn(C)nc2C)cn1	SMARCA2 act 8.8 | SMARCA2 conf inactive | VP16 Luc act inactive
O=C(CSc1nc2c(cnn2-c2ccc(F)cc2)c(=O)[nH]1)N1CCCc2ccccc21	none
O=C(CSc1nnc(CNC(=O)c2c(F)cccc2F)o1)NCc1ccccc1Cl	none
COc1ccccc1N=C1NC(=O)/C(=C/c2ccc(N(C)C)cc2)S1	none
COc1cccc2cc(NC(=O)C3CCCCC3)c(=O)oc12	SMARCA2 act 12.2 | SMARCA2 conf 7.8 | VP16 Luc act 10.4
Cc1ccsc1C(=O)Nc1ccc(OCc2ccccc2)cc1	SMARCA2 act 8.6 | SMARCA2 conf inactive | VP16 Luc act 6.6
O=C(/C=C/c1ccc(O)cc1)c1ccc(O)cc1O	SMARCA2 act 8.1 | SMARCA2 conf 10.5 | VP16 Luc act inactive
Cc1ccc(S(=O)(=O)Nc2ccc(-c3nnc(SCc4ccccc4Cl)o3)cc2)cc1	none
O=C(c1cc(-c2ccccc2)nn1-c1ccccc1)N1CCN(S(=O)(=O)c2c(F)cccc2F)CC1	none
Cc1cc(C)cc(OCC(=O)Nc2cccc(-c3nc4ncccc4o3)c2)c1	SMARCA2 act 8.6 | SMARCA2 conf inactive | VP16 Luc act inactive
Cc1ccc(/C=C2\SC(=O)N(CCC(=O)N3CCN(C)CC3)C2=O)cc1	SMARCA2 act 8.9 | SMARCA2 conf inactive | VP16 Luc act 6.6
COc1ccc(/C=N/NC(=O)c2ccn[nH]2)cc1COc1ccc(F)cc1	SMARCA2 act 8.4 | SMARCA2 conf inactive | VP16 Luc act inactive
COc1ccc(-c2nc(C#N)c(NCc3cccnc3)o2)cc1OC	SMARCA2 act 10 | SMARCA2 conf inactive | VP16 Luc act inactive
CN(C)CCN1C(=O)C(=O)/C(=C(/O)c2ccc(F)cc2)C1c1ccccc1F (centres undefined)	none
Cc1cc(/C=N/NC(=O)c2ccsc2)c(C)n1-c1cnccn1	SMARCA2 act 8.0 | SMARCA2 conf inactive | VP16 Luc act inactive
Cc1ccc(NC(=O)CN2CCCC2c2cccn2C)c(Br)c1 (centres undefined)	none
CCOC(=O)NN1C(=O)c2ccccc2NC1c1cccs1 (centres undefined)	none
O=C(Cc1ccccc1)Nc1ccc2c(c1)CCC2	none
CCN(CC)CCNc1ccc(CO)c2oc3cc(Cl)ccc3c(=O)c12	SMARCA2 act 18 | SMARCA2 conf 29 | VP16 Luc act inactive
Cc1cccc(CN2C(=O)/C(=C\c3ccc(C(=O)NCCCN4CCN(C)CC4)cc3)Oc3ccccc32)c1	SMARCA2 act 8.5 | SMARCA2 conf 11.6 | VP16 Luc act inactive
